The text below walks through data of the supplement of paper PMC10105736.

Holding throughout (assay): MAPPIT interaction score (arbitrary units); higher = stronger binary interaction signal, active = hit call of the paper
In one test the target is Tm1. The note with it: MAPPIT configuration: N-N; pair source set: Curagen_high_conf.
For a further test, the target named is TfIIA-L. Particulars: MAPPIT configuration: N-N; pair source set: screen_2;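 active = MAPPIT score above the 99th percentile of random reference set scores in the same batch; inactive = at or below it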.
Another test deals with Sxl. Particulars: MAPPIT configuration: N-N; pair source set: Lit-BM-16.
A further test has as its target Tim17b2. Particulars: MAPPIT configuration: N-C.
For the next test, the target named is THG. Particulars: MAPPIT configuration: N-N; pair source set: screen_2.
A further test addresses Syp. Particulars: MAPPIT configuration: N-N; pair source set: DPIM.
The target of a further test is Traf-like. Particulars: MAPPIT configuration: N-N; pair source set: Curagen_low_conf.
In the next test the target is Tcs6. Particulars: MAPPIT configuration: N-N; pair source set: screen_2.
The target in the next test is Tgi. Particulars: MAPPIT configuration: N-N; pair source set: Lit-BM-16.
A further test addresses yki. Particulars: MAPPIT configuration: N-N; pair source set: Lit-BM-16.
The target of a further test is Taf12. The note with it: MAPPIT configuration: N-N; pair source set: Curagen_low_conf.
A further test concerns the target Tom20. The note with it: MAPPIT configuration: N-N; pair source set: DPIM.
For another test, the target named is Swt1. The note with it: MAPPIT configuration: N-N; pair source set: Finley_Y2H.

± gives the standard deviation of the averaged measurements.
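Further: HEK293T cells with Epo stimulation, STAT-responsive firefly luciferase reporter, fold induction versus unstimulated cells divided by the larger fold induction of two negative controls lacking either bait or prey.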

B1: RpS19b (protein)
chain: MPGVTVKEIDQHVLTKNMAAFLKKSGKIFVPEQAVYMKTGKFKETAPTDDDWFYTRCASIMRHLYLRSPAGVGAFTKVYSGRKRNGVRPSKHCRSSDGCIRKALQALEAANMVERHPDGGRKLTPQGQRNLDRIANKIVAKQRERSAPVSMIITT
Regarding B1, the MAPPIT interaction score in the test with Tm1 was 0.314 (inactive).

B2: TfIIA-S-2 (protein)
chain: MNYQHYRATTLGRTLQDTLDEMMERGDITKKIANLVLLRYDKSISTALKDHGTSNMSFTAERLETFRCCDNVWTLILKDAEFREDQHSLKVDVVKIVACLGTDNGNE
B2 returned an MAPPIT interaction score with TfIIA-L of 3.17 ± 3.8.

B3: Unr (protein)
chain: MNTQSKVYRTGEEIYDNLPCDSYFNMNAIRNLGIPTTFPTIGTFTLDSTTLGLQPQGQGPSPQQQQHQQQQQQQQQQHQQNMHHHQHQQQHMQQQQQQQQHQQQHQQQQHQQQQQHQQQQQQQQQHPTIGMFDANEVNDVIQNPPQIGVFQSNSVLTNGAGSGSSIFGSQSSNSSAAAADPSQTTRETGIIEKLLHSYGFIQCCERQARLFFHFSQFSGNIDHLKIGDPVEFEMTYDRRTGKPIASQVSKIAPEVVLSEERVTGTVTTELRTDSANNVLNSSETTGRISYENRGECFFLPYTKDDVEGNVNLRAGDKVSFQIATNQRGNLGACHIRLENPAQPVKYRGVVCSMKESFGFIERADVVKEIFFHFSEAEGNVELRPGDDVEFTIQTRSSASVPPQGREFACNITRLAPGSVIFEDVDSTVYKGQVLKSLDRNNPVRQNNDPLPGRIRYRALDYSEVEVPFGDKDQKGDFTLRHGDWVQFLLATDRRDQLQRATSIALLDETFKVSGEKREQGTIASLKEGFGFLRCVERQARLFFHFTEVLDTSREIDINDEVEFTVIQEPGLAYNNSRLQAIRIKHLPPNSVQFETLVASNIEGCVTREAPKSPIKSQDRVEGGVITYEHADVKKTIMYFLKDCEKPPRIGERVRFDIYMVKRNKECIAVNVQQVSLHQQQQQQQQQLHLNQSNAGANINQNDQLGGLSNGISSSSSNASLQNGYVMHGSPGGSTSSVGSNNPVHLDEFKMENNNHAGSDAGQVYRGFIAVMKENFGFIETLSHDEEVFFHFSNYMGNPNWLELGQEVEYTLARNGNTSVSGNCLPAENVRMLPKNSIPQPAVLETTHNGVVARPLRCINPDQQEYAGLIEILDELRTTVISQHEFGITSLVNKRDLLQKGDLVSFRIDESGRAACVNAVRQKKRATVDSIKGQFGFLNFEVEDGKKLFFHMSEVQGNTVALHPGDTVEFSVVTNQRNGKSSACNVLKINDRPDRLISRLKLNGDDTVPRLILIRAPKGPQGKGFSVLARHPRIPGNLVE
For the molecule B3, the MAPPIT interaction score in the test with Sxl was 1.51 (inactive).

B4: meigo (protein)
chain: MNLPERSRFVIYAVGIFVCYFLYGIVQEKLTRGRYGEEVQTDGSVGERFTYALALVWVQCLCNYVFAKVLLTIRPQKEDTTNAGSYVACSLTYLLAMVSTNMAMRWVPYPTAVVGKSAKPIPVMILGVLIGRKSYSWTRYACVLTIVLGVILFMYKEGKVSNLPAETTLLGEVLLFLSLSMDGLTGAVQERIRAASAPSGQQMMRAMNFWSTLMLGVAMVFTGEAKEFMYFTIRHPEAWTHLSLIAVCGVLGQFFIFLMVASFGPLACSVVTTTRKFFTVLCSVLLFGNVLIARQWLGAVLVFAALFVDMLYGKKAPLATAKKPPVEGKLSEEKKLNS
As to B4, the MAPPIT interaction score with Tim17b2 (pair source set: screen_4) is -0.125 (inactive).

B5: snf (protein)
chain: MEMLPNQTIYINNLNEKIKKEELKKSLYAIFSQFGQILDIVALKTLKMRGQAFVIFKEIGSASNALRTMQGFPFYDKPMQIAYSKSDSDIVAKIKGTFKERPKKVKPPKPAPGTDEKKDKKKKPSSAENSNPNAQTEQPPNQILFLTNLPEETNEMMLSMLFNQFPGFKEVRLVPNRHDIAFVEFTTELQSNAAKEALQGFKITPTHAMKITFAKK
B5: the MAPPIT interaction score with THG is 0.333 (inactive).

B6: grass (protein)
chain: MMIASSLAVLYGIAIVSSMGVQSARADYADDCTTPDGDQGQCMPFSSCRTIEERLTEAQKAGQKVPADYASYLQKALCGEFNGVRHFCCPSANIQHNSKVMSLFKDENFDCGNFLSQRVSNGYEVKLSSRPWMALLRYQQFGESRFLCGGAMISERYILTAAHCVHGLQNDLYEIRLGEHRISTEEDCRQQGRKKKCAPPVVNVGIEKHLIHEKYDARHIMHDIALLKLNRSVPFQKHIKPICLPITDELKEKAEQISTYFVTGWGTTENGSSSDVLLQANVPLQPRSACSQAYRRAVPLSQLCVGGGDLQDSCKGDSGGPLQAPAQYLGEYAPKMVEFGIVSQGVVTCGQISLPGLYTNVGEYVQWITDTMASNGL
As for B6, the MAPPIT interaction score in the test with Syp is -0.0477 (inactive).

B7: CG3792 (protein)
chain: MTDLIRQGALFLMSEKCYDNYFLYHNFLDVPCFKALLSKGLGLAIIAGSVLVKVPQVLKILNSKSGEGINIVGVVLDLLAISFHLSYNFMHGYPFSAWGDSTFLAIQTVTIAVLVLFFNGRKAQSGLFLVGYVVLMYVLNSGLTPMSVLFTIQSCNIPILLVGKLSQAYTNYQAGSTGQLSAATVIMMFAGSVARIFTSIQETGDFMIILTFIASTFANSVILGQLIYYWNKPAGVKVKDSKAKKPKTKKDD
As to B7, in the test with Tim17b2 (pair source set: screen_3), the MAPPIT interaction score is -0.183 (inactive).

B8: Mlp84B (protein)
chain: MPSFQPIEAPKCPRCGKSVYAAEERLAGGYVFHKNCFKCGMCNKSLDSTNCTEHERELYCKTCHGRKFGPKGYGFGTGAGTLSMDNGSQFLRENGDVPSVRNGARLEPRAIARAPEGEGCPRCGGYVYAAEQMLARGRSWHKECFKCGTCKKGLDSILCCEAPDKNIYCKGCYAKKFGPKGYGYGQGGGALQSDCYAHDDGAPQIRAAIDVDKIQARPGEGCPRCGGVVYAAEQKLSKGREWHKKCFNCKDCHKTLDSINASDGPDRDVYCRTCYGKKWGPHGYGFACGSGFLQTDGLTEDQISANRPFYNPDTTSIKARDGEGCPRCGGAVFAAEQQLSKGKVWHKKCYNCADCHRPLDSVLACDGPDGDIHCRACYGKLFGPKGFGYGHAPTLVSTSGESTIQFPDGRPLAGPKTSGGCPRCGFAVFAAEQMISKTRIWHKRCFYCSDCRKSLDSTNLNDGPDGDIYCRACYGRNFGPKGVGYGLGAGALTTF
Consider B8, for which the MAPPIT interaction score in the test with Traf-like is -0.422 (inactive).

B9: Tcs3 (protein)
chain: MVCALGIEGSANKIGIGIIRDGKVLANVRRTYITPPGEGFLPKETAKHHREAILGLVESSLKEAQLKSSDLDVICYTKGPGMAPPLLVGAIVARTLSLLWNIPLLGVNHCIGHIEMGRLITGAQNPTVLYVSGGNTQVIAYSNKRYRIFGETIDIAVGNCLDRFARIIKLSNDPSPGYNIEQLAKSSNRYIKLPYVVKGMDVSFSGILSYIEDLAEPGKRQNKRKKPQEEEVNNYSQADLCYSLQETIFAMLVEITERAMAHCGSNEVLIVGGVGCNERLQEMMRIMCEERGGKLFATDERYCIDNGLMIAHAGAEMFRSGTRMPFEESYVTQRFRTDEVLVSWRDD
In the case of B9, the MAPPIT interaction score with Tcs6 is 1.93 (inactive).

B10: sd (protein)
chain: MKNITSSSTCSTGLLQLQNNLSCSELEVAEKTEQQAVGPGTIPSPWTPVNAGPPGALGSADTNGSMVDSKNLDVGDMSDDEKDLSSADAEGVWSPDIEQSFQEALSIYPPCGRRKIILSDEGKMYGRNELIARYIKLRTGKTRTRKQVSSHIQVLARRKLREIQAKIKVQFWQPGLQPSTSQDFYDYSIKPFPQPPYPAGKTSTAVSGDETGIPPSQLPWEGRAIATHKFRLLEFTAFMEIQRDEIYHRHLFVQLGGKPSFSDPLLETVDIRQIFDKFPEKSGGLKDLYEKGPQNAFYLVKCWADLNTDLTTGSETGDFYGVTSQYESNENVVLVCSTIVCSFGKQVVEKVESEYSRLENNRYVYRIQRSPMCEYMINFIQKLKNLPERYMMNSVLENFTILQVMRARETQETLLCIAYVFEVAAQNSGTTHHIYRLIKE
For the molecule B10, the results for the MAPPIT interaction score with Tgi and with yki were 0.163 (inactive) and 0.822 (inactive), respectively.

B11: CtsF (protein)
chain: MRLFAAATVALVLLLGQAAGEELAEERAGQAQGDAESTESSETTTDQAVSEPPITLVHVLNPGEREYLSPNLIGVQNIAMTFLPLSMNFVNIIDAFREITAGVRYEILLNALDTKAIQPAEADIVCRLVILEKPWLRTQWGDKHRELVTSNCTDPAVNSVAGDPAEKARLLNEKYVHRSRRSANDILGRHKPYDEEAAKAQLQKSLDKLTAGEGPHYKIVKVYSASRQVDSGILTRIDADLIDGSEEQHRCIVDIWTKVWVRKDEHEITFKCRNQPVVQARHTRSVEWAEKKTHKKHSHRFDKVDHLFYKFQVRFGRRYVSTAERQMRLRIFRQNLKTIEELNANEMGSAKYGITEFADMTSSEYKERTGLWQRDEAKATGGSAAVVPAYHGELPKEFDWRQKDAVTQVKNQGSCGSCWAFSVTGNIEGLYAVKTGELKEFSEQELLDCDTTDSACNGGLMDNAYKAIKDIGGLEYEAEYPYKAKKNQCHFNRTLSHVQVAGFVDLPKGNETAMQEWLLANGPISIGINANAMQFYRGGVSHPWKALCSKKNLDHGVLVVGYGVSDYPNFHKTLPYWIVKNSWGPRWGEQGYYRVYRGDNTCGVSEMATSAVLA
B11: the MAPPIT interaction score with Taf12 was 0.31 (inactive).

B12: grk (protein)
chain: MMQIPFTRIFKVIFVLSTIVAVTDCCSSRILLLREHTLKIVQHQHSHMHEHAHELQQQIQETAVELLNRLELQRKQLEASAQEEADQLHPDTDPNPDSGGQLPNADDSIAADPEQDGIILGSSTDTWLASESSTPITDSETVTTPETVTHTGEPPPDPSSSSTPDSTTPSPNDKETEIQMLPCSEAYNTSFCLNGGHCFQHPMVNNTVFHSCLCVNDYDGERCAYKSWNGDYIYSPPTAQRKVRMAHIVFSFPVLLMLSSLYVLFAAVFMLRNVPDYRRKQQQLHLHKQRFFVRC
For the molecule B12, in the test with Tom20, the MAPPIT interaction score is 0.109 (inactive).

B13: Zpr1 (protein)
chain: MSTVSDPNSSNPPESAGNIRPEPIFREINAEQTDEIVEVESACMNCFETGVTRLLPTKIPFFREVVLMSFKCDHCGHINNEMQSASEIQKSGIRIELRVQSVADLNRRVVRSDNSSISIPEIELEIPVQSQKGEVTTVEGIIERTIAGLSQDQEKRRIDHPETAASIEKYIERLHRLKEVTTPFQVLLEDISGNSFIENPLAPAADPQLKTSYFTRSQQQNEQLGLYEQNHEEQHLLKPIAEDSWPIENLHGEVLQFPTNCPSCQAPCETNMKLTNIPHFKEVVIMATVCGACGHKTNEVKSGGGVEAQGVRFRVQIASREDLTRDVLKSETCSMSIPELDLEVGPHALCGRFTTVEGLLVAMRDQLDGTLFHDSADDATKQQMQRFLDTFEDVMNLKRVITLVLEDPAGNTYVQSLSDDDSEPDDKLTVERYDRSYEDNEDLGLNDMKTEGYEEKA
For B13, the MAPPIT interaction score with Swt1 is -0.39 (inactive).
